Assay results as given in the supplement of paper PMC10849652.
Of roughly 7,900 targets only a part is listed; those with a hit were picked by preference. About 0.6% of all pairs of compound and target were hits. Values without a mark were called inactive.

Legend:
Assay in all cases: log2 fold change, soluble protein after heating vs DMSO (PISA); higher = thermal stabilisation; K562 cells, 10 uM, 30 min; active = over 0.2 and 3.5 SD of the protein, either way, in both replicates (recomputed)
[1] = compound: CS(=O)(=O)c1ccc(-c2cnc(N)c(C(=O)Nc3ccccc3)n2)cc1
How it was run: (§1)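 For each measurement, 10 μM compound was applied for 30 min to K562 cells at 2×10^6 cells/mL. Aliquots were heated for 3 min across 48°C-58°C, pooled, and extracted in PBS with 0.5% NP-40 at 4°C; the supernatant after 21,000xg for 90 min was soluble protein. This was quantified by TMTpro 16plex LC-MS/MS with channel sums equalised, and thermal stability was reported relative to control samples from duplicates, on a log2 fold-change scale.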

crizotinib = compound: C[C@@H](Oc1cc(-c2cnn(C3CCNCC3)c2)cnc1N)c1c(Cl)ccc(F)c1Cl [crizotinib]
How it was run: as §1

[2] = compound: C[C@@H]1COCCN1C2=NC(=NC(=C2)C3(CC3)S(=O)(=O)C)C4=C5C=CNC5=CC=C4
How it was run: as §1

[3] = compound: C[C@H](C1=CC=C(C=C1)C(=O)NC2=C3C=CNC3=NC=C2)N
How it was run: as §1

duvelisib = compound: C[C@H](Nc1ncnc2nc[nH]c12)c1cc2cccc(Cl)c2c(=O)n1-c1ccccc1 [duvelisib]
How it was run: as §1

gandotinib = compound: Cc1cc(Nc2cc(CN3CCOCC3)c3nc(C)c(Cc4ccc(Cl)cc4F)n3n2)n[nH]1 [gandotinib]
How it was run: as §1

tozasertib = compound: Cc1cc(Nc2cc(N3CCN(C)CC3)nc(Sc3ccc(NC(=O)C4CC4)cc3)n2)n[nH]1 [tozasertib]
How it was run: as §1

[4] = compound: Cc1cc(SCc2sc(-c3ccc(C(F)(F)F)cc3)nc2C)ccc1OCC(=O)O
How it was run: as §1

doramapimod = compound: Cc1ccc(-n2nc(C(C)(C)C)cc2NC(=O)Nc2ccc(OCCN3CCOCC3)c3ccccc23)cc1 [doramapimod]
How it was run: as §1

ispinesib = compound: Cc1ccc(C(=O)N(CCCN)[C@@H](c2nc3cc(Cl)ccc3c(=O)n2Cc2ccccc2)C(C)C)cc1 [ispinesib]
How it was run: as §1

bafetinib = compound: Cc1ccc(NC(=O)c2ccc(CN3CC[C@H](N(C)C)C3)c(C(F)(F)F)c2)cc1Nc1nccc(-c2cncnc2)n1 [bafetinib]
How it was run: as §1

[5] = compound: Cc1cccc(CC(=O)N2CCc3c2ccc(-c2cn(C)c4ncnc(N)c24)c3F)n1
How it was run: as §1

nilotinib = compound: Cc1cn(-c2cc(NC(=O)c3ccc(C)c(Nc4nccc(-c5cccnc5)n4)c3)cc(C(F)(F)F)c2)cn1 [nilotinib]
How it was run: as §1

[6] = compound: Cc1nc(Nc2n[nH]c3c2CN(C(=O)N[C@H](CN(C)C)c2ccccc2)C3(C)C)c2sccc2n1
How it was run: as §1

dasatinib = compound: Cc1nc(Nc2ncc(C(=O)Nc3c(C)cccc3Cl)s2)cc(N2CCN(CCO)CC2)n1 [dasatinib]
How it was run: as §1

[7] = compound: Cc1ncc(-c2ccnc(Nc3ccc(S(C)(=O)=O)cc3)n2)n1C(C)C
How it was run: as §1

[8] = compound: Cn1cc(-c2ccc3c(c2)CCN3C(=O)Cc2cccc(C(F)(F)F)c2)c2c(N)ncnc21
How it was run: as §1

[9] = compound: Cn1cc(-c2ccc3nnc(C(F)(F)c4ccc5ncccc5c4)n3n2)cn1
How it was run: as §1

tipifarnib = compound: Cn1cncc1[C@@](N)(c1ccc(Cl)cc1)c1ccc2c(c1)c(-c1cccc(Cl)c1)cc(=O)n2C [tipifarnib]
How it was run: as §1

mubritinib = compound: FC(F)(F)c1ccc(/C=C/c2nc(COc3ccc(CCCCn4ccnn4)cc3)co2)cc1 [mubritinib]
How it was run: as §1

Sequence of UniProt P19338 (P19338 whole entry, looked up): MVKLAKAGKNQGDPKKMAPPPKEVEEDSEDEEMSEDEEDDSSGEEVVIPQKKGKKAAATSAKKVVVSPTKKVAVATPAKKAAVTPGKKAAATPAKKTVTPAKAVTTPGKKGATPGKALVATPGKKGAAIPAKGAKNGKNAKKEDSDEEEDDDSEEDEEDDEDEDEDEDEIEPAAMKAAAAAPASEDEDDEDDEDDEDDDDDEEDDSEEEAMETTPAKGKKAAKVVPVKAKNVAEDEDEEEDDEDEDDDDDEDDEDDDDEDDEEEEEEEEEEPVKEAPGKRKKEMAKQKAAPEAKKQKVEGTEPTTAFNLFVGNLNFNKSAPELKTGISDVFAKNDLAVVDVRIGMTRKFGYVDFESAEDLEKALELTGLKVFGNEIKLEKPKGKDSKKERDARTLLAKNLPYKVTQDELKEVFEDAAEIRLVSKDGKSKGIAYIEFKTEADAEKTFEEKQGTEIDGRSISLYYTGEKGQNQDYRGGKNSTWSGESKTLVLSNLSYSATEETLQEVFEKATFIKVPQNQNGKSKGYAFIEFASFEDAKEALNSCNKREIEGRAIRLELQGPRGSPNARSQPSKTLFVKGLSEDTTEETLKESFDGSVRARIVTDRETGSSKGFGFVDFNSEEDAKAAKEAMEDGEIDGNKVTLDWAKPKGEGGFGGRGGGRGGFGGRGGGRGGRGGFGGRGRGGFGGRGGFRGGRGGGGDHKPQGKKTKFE
Sequence of UniProt P35580 (P35580 whole entry, looked up): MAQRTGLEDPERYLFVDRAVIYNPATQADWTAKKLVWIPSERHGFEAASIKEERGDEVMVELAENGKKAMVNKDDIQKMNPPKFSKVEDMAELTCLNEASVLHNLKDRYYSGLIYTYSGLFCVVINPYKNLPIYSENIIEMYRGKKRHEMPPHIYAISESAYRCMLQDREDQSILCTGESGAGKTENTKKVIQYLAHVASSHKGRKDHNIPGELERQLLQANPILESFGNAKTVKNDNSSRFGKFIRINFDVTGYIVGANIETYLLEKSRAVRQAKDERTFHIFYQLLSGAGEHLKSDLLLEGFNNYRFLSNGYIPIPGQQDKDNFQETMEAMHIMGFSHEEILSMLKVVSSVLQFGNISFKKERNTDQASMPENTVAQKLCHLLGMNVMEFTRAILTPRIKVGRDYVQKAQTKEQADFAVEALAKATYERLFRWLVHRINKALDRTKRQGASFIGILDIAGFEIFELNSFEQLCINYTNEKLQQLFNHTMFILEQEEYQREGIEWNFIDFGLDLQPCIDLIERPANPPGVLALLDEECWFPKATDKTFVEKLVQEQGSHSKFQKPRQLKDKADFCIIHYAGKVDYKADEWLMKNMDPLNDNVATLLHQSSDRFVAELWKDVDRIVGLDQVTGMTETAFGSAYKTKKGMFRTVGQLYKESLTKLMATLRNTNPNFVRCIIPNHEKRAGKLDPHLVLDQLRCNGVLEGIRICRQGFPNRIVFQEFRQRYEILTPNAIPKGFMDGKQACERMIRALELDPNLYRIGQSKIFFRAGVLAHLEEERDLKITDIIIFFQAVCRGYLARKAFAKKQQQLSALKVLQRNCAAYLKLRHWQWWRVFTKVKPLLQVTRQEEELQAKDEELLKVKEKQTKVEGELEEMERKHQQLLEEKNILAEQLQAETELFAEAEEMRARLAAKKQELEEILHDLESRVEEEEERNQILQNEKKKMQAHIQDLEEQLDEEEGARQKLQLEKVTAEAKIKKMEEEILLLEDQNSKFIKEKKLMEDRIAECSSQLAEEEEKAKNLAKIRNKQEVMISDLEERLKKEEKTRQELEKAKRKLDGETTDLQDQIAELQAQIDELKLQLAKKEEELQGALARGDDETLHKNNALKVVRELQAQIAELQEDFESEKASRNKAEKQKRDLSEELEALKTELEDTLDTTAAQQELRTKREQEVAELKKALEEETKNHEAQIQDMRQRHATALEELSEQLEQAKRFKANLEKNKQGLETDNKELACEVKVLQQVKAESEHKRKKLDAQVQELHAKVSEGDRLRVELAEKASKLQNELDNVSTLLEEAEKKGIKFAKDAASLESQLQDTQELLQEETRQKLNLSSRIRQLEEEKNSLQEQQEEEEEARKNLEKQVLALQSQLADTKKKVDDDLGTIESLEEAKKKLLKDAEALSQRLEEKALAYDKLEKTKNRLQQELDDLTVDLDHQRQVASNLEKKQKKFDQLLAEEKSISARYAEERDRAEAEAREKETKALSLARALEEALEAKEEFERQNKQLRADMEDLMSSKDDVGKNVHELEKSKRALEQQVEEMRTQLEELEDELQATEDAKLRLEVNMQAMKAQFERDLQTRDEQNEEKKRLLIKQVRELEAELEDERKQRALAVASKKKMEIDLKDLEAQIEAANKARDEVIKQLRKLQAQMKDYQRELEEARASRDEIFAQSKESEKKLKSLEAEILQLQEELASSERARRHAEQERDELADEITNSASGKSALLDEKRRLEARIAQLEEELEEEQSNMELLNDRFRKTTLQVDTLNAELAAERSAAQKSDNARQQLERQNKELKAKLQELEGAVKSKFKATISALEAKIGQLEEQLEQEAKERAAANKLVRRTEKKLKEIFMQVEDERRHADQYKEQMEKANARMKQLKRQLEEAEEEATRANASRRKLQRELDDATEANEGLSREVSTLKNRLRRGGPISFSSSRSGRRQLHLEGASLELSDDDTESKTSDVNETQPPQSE
Sequence of UniProt Q9Y314 (Q9Y314 whole entry, looked up): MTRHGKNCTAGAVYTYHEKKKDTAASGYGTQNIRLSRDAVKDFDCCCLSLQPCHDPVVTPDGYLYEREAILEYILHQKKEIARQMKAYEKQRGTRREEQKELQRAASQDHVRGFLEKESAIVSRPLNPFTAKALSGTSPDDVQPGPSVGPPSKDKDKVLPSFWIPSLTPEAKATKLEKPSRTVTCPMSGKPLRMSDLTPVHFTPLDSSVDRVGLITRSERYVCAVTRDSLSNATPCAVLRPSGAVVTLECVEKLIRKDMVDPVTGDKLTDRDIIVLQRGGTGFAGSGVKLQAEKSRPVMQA
Sequence of UniProt Q9BV86 (Q9BV86 whole entry, looked up): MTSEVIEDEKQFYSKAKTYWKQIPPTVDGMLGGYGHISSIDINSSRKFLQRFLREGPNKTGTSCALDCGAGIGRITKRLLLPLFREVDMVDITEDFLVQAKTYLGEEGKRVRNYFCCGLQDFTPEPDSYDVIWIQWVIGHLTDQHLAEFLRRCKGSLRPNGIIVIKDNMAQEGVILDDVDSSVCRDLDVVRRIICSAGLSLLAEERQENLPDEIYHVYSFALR
Sequence of UniProt Q8NCE2 (Q8NCE2 whole entry, looked up): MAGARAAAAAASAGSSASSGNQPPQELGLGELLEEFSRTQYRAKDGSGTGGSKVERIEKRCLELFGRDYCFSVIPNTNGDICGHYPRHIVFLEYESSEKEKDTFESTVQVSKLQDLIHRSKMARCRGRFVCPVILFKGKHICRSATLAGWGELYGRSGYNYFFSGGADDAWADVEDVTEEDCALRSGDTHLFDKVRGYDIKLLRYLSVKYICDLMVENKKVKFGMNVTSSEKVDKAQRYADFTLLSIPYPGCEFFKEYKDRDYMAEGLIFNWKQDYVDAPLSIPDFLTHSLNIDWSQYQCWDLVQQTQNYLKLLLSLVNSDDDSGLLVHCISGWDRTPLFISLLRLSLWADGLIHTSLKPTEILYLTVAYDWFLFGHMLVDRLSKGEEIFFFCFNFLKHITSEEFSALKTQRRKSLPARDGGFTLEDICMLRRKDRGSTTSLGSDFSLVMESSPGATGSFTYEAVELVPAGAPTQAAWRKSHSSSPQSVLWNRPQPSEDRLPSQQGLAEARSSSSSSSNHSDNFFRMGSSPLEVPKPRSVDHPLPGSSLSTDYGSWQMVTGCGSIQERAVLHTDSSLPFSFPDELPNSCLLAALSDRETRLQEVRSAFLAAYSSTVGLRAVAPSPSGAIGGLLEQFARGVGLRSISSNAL
Sequence of UniProt Q8WVJ2 (Q8WVJ2 whole entry, looked up): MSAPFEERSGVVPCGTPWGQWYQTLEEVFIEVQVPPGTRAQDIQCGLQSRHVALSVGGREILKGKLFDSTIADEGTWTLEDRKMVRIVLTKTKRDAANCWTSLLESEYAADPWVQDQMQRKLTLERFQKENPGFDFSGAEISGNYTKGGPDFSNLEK
Sequence of UniProt P04181 (P04181 whole entry, looked up): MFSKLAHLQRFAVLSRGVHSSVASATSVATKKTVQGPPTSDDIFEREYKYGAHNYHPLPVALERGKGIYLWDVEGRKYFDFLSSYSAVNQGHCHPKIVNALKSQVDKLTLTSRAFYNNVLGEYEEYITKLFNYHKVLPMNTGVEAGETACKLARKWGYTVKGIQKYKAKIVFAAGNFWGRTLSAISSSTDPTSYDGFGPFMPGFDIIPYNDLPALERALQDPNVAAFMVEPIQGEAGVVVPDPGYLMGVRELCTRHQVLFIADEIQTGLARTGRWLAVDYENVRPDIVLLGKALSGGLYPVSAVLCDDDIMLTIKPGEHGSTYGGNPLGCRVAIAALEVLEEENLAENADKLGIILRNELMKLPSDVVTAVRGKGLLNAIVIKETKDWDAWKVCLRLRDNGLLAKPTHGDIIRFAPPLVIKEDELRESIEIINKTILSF
Sequence of UniProt P55209 (P55209 whole entry, looked up): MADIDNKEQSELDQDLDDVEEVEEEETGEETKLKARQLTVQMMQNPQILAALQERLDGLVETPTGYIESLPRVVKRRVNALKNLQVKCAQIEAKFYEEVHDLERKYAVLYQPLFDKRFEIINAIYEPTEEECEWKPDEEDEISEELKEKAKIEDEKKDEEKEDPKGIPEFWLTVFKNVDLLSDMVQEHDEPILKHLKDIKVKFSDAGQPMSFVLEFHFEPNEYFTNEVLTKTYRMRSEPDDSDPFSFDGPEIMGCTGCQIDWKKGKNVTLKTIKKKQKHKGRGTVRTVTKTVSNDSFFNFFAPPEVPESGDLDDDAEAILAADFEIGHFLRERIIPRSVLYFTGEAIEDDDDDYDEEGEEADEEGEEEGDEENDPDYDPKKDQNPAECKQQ
Sequence of UniProt Q9NRP0 (Q9NRP0 whole entry, looked up): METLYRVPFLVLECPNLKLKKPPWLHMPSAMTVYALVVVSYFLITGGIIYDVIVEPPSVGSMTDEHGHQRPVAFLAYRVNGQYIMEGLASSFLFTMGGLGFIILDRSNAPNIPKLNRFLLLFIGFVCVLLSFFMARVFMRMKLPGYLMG

Target | log2 fold change [1] | log2 fold change (crizotinib) | log2 fold change [2] | log2 fold change [3] | log2 fold change (duvelisib) | log2 fold change (gandotinib) | log2 fold change (tozasertib) | log2 fold change [4] | log2 fold change (doramapimod) | log2 fold change (ispinesib) | log2 fold change (bafetinib) | log2 fold change [5] | log2 fold change (nilotinib) | log2 fold change [6] | log2 fold change (dasatinib) | log2 fold change [7] | log2 fold change [8] | log2 fold change [9] | log2 fold change (tipifarnib) | log2 fold change (mubritinib)
NUDCD2 (UniProt Q8WVJ2) | 0.049 | -0.02 | 0.1 | -0.077 | 0.004 | -0.042 | 0.149 | 0.073 | -0.049 | -0.12 | 0.017 | 0.033 | -0.119 | -0.216 | -0.171 | -0.026 | 0.02 | 0.066 | -0.1 | 0.077
MYH11 isoform 2 (UniProt P35749) | -0.026 | -0.025 | 0.01 | -0.078 | 0 | 0.014 | -0.032 | 0.009 | 0.057 | -0.012 | -0.055 | -0.016 | 0.05 | 0.014 | -0.027 | -0.025 | 0.039 | -0.001 | 0.005 | 0.007
OAT (UniProt P04181) | -0.003 | -0.123 | 0.053 | -0.083 | 0.032 | -0.03 | -0.102 | 0.018 | 0.037 | -0.233 (active) | -0.038 | -0.018 | 0.036 | -0.021 | -0.109 | -0.073 | 0.026 | 0.061 | -0.004 | 0.002
NTMT1 (UniProt Q9BV86) | 0.128 | 0.039 | 0.074 | -0.029 | 0.054 | 0.093 | 0.067 | 0.021 | 0.071 | 0.02 | 0.009 | 0.068 | 0.056 | 0 | -0.036 | 0.023 | 0.073 | 0.076 | 0.043 | 0.138
MTMR14 (UniProt Q8NCE2) | 0.033 | 0.069 | -0.054 | 0.014 | 0.048 | 0.144 | 0.046 | 0.079 | -0.03 | 0.061 | -0.051 | -0.089 | -0.023 | -0.04 | -0.063 | 0.016 | -0.006 | -0.084 | -0.035 | 0.058
MYH10 isoform 3 (UniProt P35580) | -0.013 | -0.038 | 0.056 | -0.026 | 0.023 | -0.004 | -0.009 | 0.013 | 0.009 | 0.01 | -0.046 | 0.033 | -0.049 | -0.001 | -0.057 | 0.004 | 0.056 | 0.011 | -0.083 | 0.059
OSTC (UniProt Q9NRP0) | 0.044 | -0.047 | 0.132 | -0.089 | 0.041 | -0.112 | -0.001 | -0.042 | 0.028 | -0.117 | -0.137 | 0.027 | -0.047 | -0.013 | -0.059 | -0.029 | 0.057 | 0.069 | -0.013 | 0.044
NEU1 (UniProt Q99519) | -0.005 | -0.365 (active) | -0.15 | 0.029 | 0.06 | -0.056 | -0.015 | -0.008 | 0.155 | -0.319 (active) | -0.212 | 0.171 | -0.051 | -0.009 | 0.019 | -0.147 | -0.04 | 0.01 | 0.072 | -0.031
NCL (UniProt P19338) | -0.136 | 0.12 | -0.59 | 0.428 | -0.162 | 0.315 | 0.064 | 0.075 | 0.254 | -0.19 | 0.272 | 0 | -0.033 | 0.026 | 0.209 | 0.051 | -0.445 | -0.237 | 0.225 | -0.325
NFYC (UniProt Q13952) | 0.022 | 0.013 | 0.054 | 0.005 | 0.086 | 0.002 | 0.022 | 0.027 | 0.001 | 0.089 | -0.017 | -0.041 | -0.024 | -0.021 | 0.032 | -0.008 | 0.014 | 0.048 | 0.038 | 0.066
MRPS27 isoform 2 (UniProt Q92552) | -0.017 | -0.062 | 0.005 | 0.097 | 0.029 | 0.094 | 0.002 | 0.096 | 0.013 | -0.304 (active) | 0.181 | 0.099 | -0.083 | 0.021 | -0.104 | -0.049 | 0.022 | 0.033 | -0.112 | 0.119
NOSIP (UniProt Q9Y314) | 0.108 | 0.329 | -0.08 | -0.03 | 0.118 | -0.118 | 0.191 | 0.257 | -0.113 | 0.133 | 0.085 | 0.066 | -0.11 | -0.277 | -0.229 | 0.247 | -0.063 | -0.111 | -0.128 | -0.098
NASP (UniProt P49321) | 0.005 | 0.063 | 0.045 | -0.061 | 0.08 | -0.066 | 0.105 | 0.013 | -0.053 | 0.06 | -0.036 | 0.011 | -0.013 | -0.032 | -0.027 | 0 | -0.02 | 0.009 | -0.026 | 0.026
NAP1L1 (UniProt P55209) | 0.018 | -0.025 | -0.122 | -0.021 | 0.068 | -0.09 | 0.045 | -0.016 | 0.009 | 0.04 | -0.018 | -0.094 | 0.009 | -0.044 | 0.05 | 0.022 | -0.004 | -0.039 | 0.001 | -0.014
MRPS33 (UniProt Q9Y291) | 0.041 | 0.005 | 0.005 | 0.168 | -0.034 | -0.034 | 0.02 | 0.121 | 0.034 | -0.485 (active) | 0.123 | 0.125 | -0.129 | 0.064 | 0.031 | -0.04 | -0.033 | 0.028 | -0.003 | 0.106
